From the supplement of paper PMC11624193, “Coupling cellular drug-target engagement to downstream pharmacology with CeTEAM” (Nature Communications, 2024)
Values without a mark were called inactive.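 The calls were made as follows: active = log2 fold change beyond 2 SD from the library mean after excluding viability outliers; inactive = within 2 SD.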

Target: PARP1 L713F-nLuc biosensor (HCT116) (UniProt P09874)
Test: PARP1 L713F-nLuc/akaLuc ratio relative to DMSO control (biosensor stabilization) (fold change); higher = more PARP1 biosensor stabilization (target engagement / stabilizer), active = hit call of the paper
Conditions: stock concentration (mM; final µM = stock mM x 1): 10; 24 h

Chain of PARP1 L713F-nLuc biosensor (HCT116) (P09874 whole entry L713F, looked up): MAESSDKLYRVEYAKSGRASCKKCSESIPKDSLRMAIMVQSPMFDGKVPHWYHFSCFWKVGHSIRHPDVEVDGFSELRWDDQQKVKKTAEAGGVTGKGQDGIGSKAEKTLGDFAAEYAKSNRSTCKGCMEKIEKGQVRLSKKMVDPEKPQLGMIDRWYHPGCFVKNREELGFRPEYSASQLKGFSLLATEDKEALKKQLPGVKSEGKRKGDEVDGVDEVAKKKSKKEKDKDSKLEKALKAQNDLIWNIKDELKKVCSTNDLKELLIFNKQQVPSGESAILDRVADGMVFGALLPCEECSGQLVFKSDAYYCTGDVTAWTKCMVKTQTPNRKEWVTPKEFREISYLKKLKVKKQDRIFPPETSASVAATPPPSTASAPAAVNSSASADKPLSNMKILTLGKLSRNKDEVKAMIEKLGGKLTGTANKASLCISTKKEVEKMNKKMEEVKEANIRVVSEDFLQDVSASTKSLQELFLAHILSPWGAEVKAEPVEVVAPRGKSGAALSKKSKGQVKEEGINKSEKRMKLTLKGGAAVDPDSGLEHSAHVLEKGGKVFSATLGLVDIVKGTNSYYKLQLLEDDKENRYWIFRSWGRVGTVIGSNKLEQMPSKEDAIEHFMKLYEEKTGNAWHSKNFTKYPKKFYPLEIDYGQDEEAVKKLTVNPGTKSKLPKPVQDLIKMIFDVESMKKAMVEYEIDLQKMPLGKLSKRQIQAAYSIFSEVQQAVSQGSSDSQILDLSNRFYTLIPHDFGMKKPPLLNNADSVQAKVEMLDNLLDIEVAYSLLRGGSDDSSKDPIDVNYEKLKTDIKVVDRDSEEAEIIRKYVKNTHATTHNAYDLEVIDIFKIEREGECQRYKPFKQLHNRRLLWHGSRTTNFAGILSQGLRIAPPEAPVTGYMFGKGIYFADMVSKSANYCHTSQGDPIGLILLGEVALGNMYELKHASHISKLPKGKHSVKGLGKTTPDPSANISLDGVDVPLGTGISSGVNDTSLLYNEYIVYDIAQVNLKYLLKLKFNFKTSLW

Row | Compound | PARP1 L713F-nLuc/akaLuc ratio
1 | CC(=O)Nc1cc(Oc2ccc3c(nc(Nc4ccc(F)cc4F)n3C)c2C)ccn1 | 0.89
2 | COc1ccccc1C(=O)Nc1cc2c(cc1N1CCCC1)n(C)c(=O)n2C | 0.797
3 | O=C(O)c1c[nH]c2cc(Cl)c(-c3ccc(C4(O)CCC4)cc3)cc12 | 0.446
4 | O=C(/C=C/c1ccc(O)c(O)c1)O[C@@H]1C[C@](O)(C(=O)O)C[C@@H](O)[C@H]1O [Chlorogenic acid] | 1.16
5 | COCC(=O)Nc1cc(Sc2ccccc2)ccc1N=C(NC(=O)OC)NC(=O)OC [Febantel] | 1.6
6 | CC(=O)NCC(=O)N1[C@@H]2CC[C@H]1c1ccc(Nc3ncc(C(F)(F)F)c(NC4CCC4)n3)cc12 | 1.27
7 | COc1cc2nc(N3CCCC3)nc(NCCCCCN3CCCC3)c2cc1OC | 0.881
8 | Cc1c(C(=O)Nc2ccc(N3C[C@@H](C)O[C@@H](C)C3)nc2)cccc1-c1ccc(OC(F)(F)F)cc1 [Sonidegib (Erismodegib, NVP-LDE225)] | 0.652
9 | N#CCC1CCN(c2nc(Nc3ccc(N4CCC(O)CC4)cc3)c3c(=O)[nH]ncc3n2)CC1 [Gusacitinib] | 0.883
10 | CCS(=O)(=O)N1CCN(c2ccc(Nc3ncc(C(N)=O)c(NC4CC4)n3)cc2)CC1 | 1.99
